Measurements from PubChem BioAssay (NCI).
About 83,000 compounds went through this panel and 20% of them were active in at least one assay; those are over-represented in the sample as a whole.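 In brief: 96-well plates, 48 h treatment, single concentration, percent growth endpoint.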 Values without a mark were called inactive. Calls of active or inactive are those of the source. How the source made its calls: active means growth percent below 10; inactive means the rest.

Columns and labels:
Assay in all cases: NCI-60 one-dose screen, 48 h (100 = growth as untreated, 0 = no growth, -100 = all killed)
HT29 colon = details: 10 µM unless noted
SNB-75 CNS = details: 10 µM unless noted
SNB-19 CNS = details: 10 µM unless noted
U251 CNS = details: 10 µM unless noted
PC-3 prostate = details: 10 µM unless noted
SK-MEL-5 melanoma = details: 10 µM unless noted
UACC-62 melanoma = details: 10 µM unless noted
LOX IMVI melanoma = details: 10 µM unless noted
SK-MEL-28 melanoma = details: 10 µM
SK-MEL-2 melanoma = details: 10 µM unless noted
EKVX NSCLC = details: 10 µM unless noted
SN12C renal = details: 10 µM unless noted
UO-31 renal = details: 10 µM unless noted
TK-10 renal = details: 10 µM unless noted
ACHN renal = details: 10 µM unless noted
CAKI-1 renal = details: 10 µM unless noted
A498 renal = details: 10 µM unless noted
CCRF-CEM leukemia = details: 10 µM unless noted
MOLT-4 leukemia = details: 10 µM unless noted
SR leukemia = details: 10 µM unless noted

| Compound | growth (HT29 colon) | growth (SNB-75 CNS) | growth (SNB-19 CNS) [%] | growth (U251 CNS) | growth (PC-3 prostate) | growth (SK-MEL-5 melanoma) | growth (UACC-62 melanoma) | growth (LOX IMVI melanoma) | growth (SK-MEL-28 melanoma) | growth (SK-MEL-2 melanoma) | growth (EKVX NSCLC) | growth (SN12C renal) | growth (UO-31 renal) | growth (TK-10 renal) | growth (ACHN renal) | growth (CAKI-1 renal) | growth (A498 renal) | growth (CCRF-CEM leukemia) | growth (MOLT-4 leukemia) | growth (SR leukemia) |
| --- | --- | --- | --- | --- | --- | --- | --- | --- | --- | --- | --- | --- | --- | --- | --- | --- | --- | --- | --- | --- |
| Oc1[nH]c2ccccc2c1N=Nc1nnc2n1N=C(c1ccccc1)CS2 | 72.5% | 65.1% | 83.6 | 50.4% | 81% | 95.6% | 99.8% | 93.4% | 97% | 87.6% | 87.7% | 99.1% | 100% | 94% | 94.8% | 79.4% | 92.9% | 96.6% | 88% | 77.3% |
| S=C1CCCC(=S)N1 | 103% | 99% | 103 | 101% | 103% | 107% | 96% | 96.8% | 106% | 102% | 106% | 99.3% | 87.8% | 114% | 105% | 93% | 91.3% | 105% | 107% | 114% |
| COc1ccc(C2Nc3ncnc(N)c3N=C3c4ccccc4C(=O)C32)cc1 (configuration not stated) | 98.2% | 71.5% | 82.2 | 90.9% | 78% | 95.6% | 117% | 92.8% | 113% | 88.5% | 94.5% | 140% | 67% | 123% | 92.4% | 80.1% | 99.2% | 97.9% | 57.9% | 9.71% (active) |
| Cc1ccc2c(n1)C(=O)C(Oc1ccc(Br)cc1)=CC2=O | 97.6% | 82.2% | 96.6 | 94.5% | 95% | 93.6% | 95.9% | 84.2% | 116% | 91.7% | 104% | 93.5% | 84.3% | 103% | 7.34% (active) | 97.5% | – | 62% | 87.9% | 92.1% |
| O=C1/C(=C/c2cccc(O)c2)COc2ccc(O)cc21 | 72.7% | 96.4% | 80 | 29.6% | 72.7% | 86.9% | 82.4% | -57.1% (active) | 102% | 108% | 93.9% | 73.8% | 79.6% | 130% | 67.3% | 95.3% | 117% | 8.33% (active) | 33.3% | 10.5% |
| O=C(/C=C/c1ccc(C(F)(F)F)cc1)c1ccc(Nc2nc(NCCO)nc(Nc3ccc(Cl)cc3)n2)cc1 | 5.76% (active) | 37.4% | 76 | -41.8% (active) | 32.9% | 84.7% | 62.4% | 0.53% (active) | 73% | 99.9% | 59.1% | 79.1% | 59.9% | 86.6% | 52.2% | 68.2% | 78.5% | 18.2% | 20.7% | 21.2% |
| CCCN1CCN(c2ccc3nc(-c4ccc5nc(-c6cc(OC)ccc6OC)[nH]c5c4)[nH]c3c2)CC1 | -23.2% (active) | 90.9% | 115 | 85.8% | 103% | 99.5% | 110% | -83.3% (active) | 99.4% | 118% | 96.7% | 99.2% | 85.7% | 118% | 106% | 106% | – | 3.98% (active) | 77% | -25.6% (active) |
| Nc1ccc(-n2c(=O)oc3ccc(Cl)cc3c2=O)c(Cl)c1 | 3.86% (active) | -41.3% (active) | 16.2 | -8.77% (active) | 2.14% (active) | -83.9% (active) | -34.9% (active) | 0.455% (active) | -10.6% (active) | -31.6% (active) | 4.42% (active) | -0.532% (active) | 0.242% (active) | 8.25% (active) | – | -21.5% (active) | -67% (active) | 0.0077% (active) | -33.5% (active) | – |
| COc1cccc2c1C=C1CCCCC3=Cc4c(OC)cccc4OC13O2 | 16.3% | -18.1% (active) | 51.3 | 30.9% | 33.7% | 50.3% | 24.2% | 32.8% | 53.6% | 48.6% | 60.5% | 49.5% | 44.5% | 74.7% | 38.7% | 47.8% | 35.9% | 27.9% | 29.1% | 28.6% |
| O=C1/C=C/[C@@H](O)[C@@H]2C[C@@H](O)C[C@H]2/C=C/CCCCO1 | 2.63% (active) | 29.7% | 28.7 | 39.7% | -17.5% (active) | -93.1% (active) | 64.1% | 1.64% (active) | -8.98% (active) | 8.85% (active) | 20.6% | 45.3% | 8.64% (active) | 32.1% | 17.9% | 18.4% | -25.5% (active) | – | 5.39% (active) | 14.4% |
| COc1ccc(C2=C(c3cccc(OC)c3)C(=O)c3ccc(C)nc3C2=O)cc1 | 87.8% | 23.6% | 43.9 | 37.6% | 52.1% | 34.6% | 46.7% | 30.6% | 50.7% | 42.8% | 75.3% | 40.6% | 25.4% | 93.8% | 33.6% | 34.2% | – | 19.1% | -31.5% (active) | 28.5% |
| COC(=O)/C(=C\c1c(C)[nH]c2ccccc12)S(=O)(=O)c1ccccc1 | 9.54% (active) | -8.87% (active) | 19.1 | 25.7% | -1.81% (active) | 34.1% | 53.8% | 15.6% | 16.6% | 23.9% | 61.3% | 39.7% | 23.8% | 46.8% | 49.1% | 27% | -3.18% (active) | – | 15.5% | 27.2% |
| O=C(NN1C(=O)CSC1c1ccc(Cl)cc1)c1[nH]c2ccc(F)cc2c1-c1ccccc1 (configuration not stated) | 19.2% | 59.2% | 64.2 | 49.6% | 42.7% | 75% | 48.7% | 60.9% | 101% | 49.3% | 49.3% | 44.1% | 36.3% | 66.9% | 43.8% | 32.1% | 84.3% | 34.3% | 34.1% | 48.9% |
| COC(=O)/C(=C\c1c(-c2ccccc2)[nH]c2ccccc12)S(C)(=O)=O | 8.37% (active) | -4.33% (active) | 37.6 | 26.4% | 25.6% | 14.3% | 37.1% | 45.1% | 36.1% | 39.1% | 58% | 59.4% | 41.5% | 67.2% | 56.8% | 46.4% | 29% | – | 25.6% | 45.1% |
| Brc1ccc(Oc2ccc(Nc3ncnc4onc(-c5ccccc5)c34)cc2)cc1 | 95.5% | 86.7% | 106 | 98.9% | 102% | 92.6% | 88.6% | 94.5% | 97.2% | 110% | 105% | 94.8% | 73% | 110% | 105% | 91.8% | 82.4% | 97.3% | 94% | 94.2% |
